# Measured values: paper PMC4552634, “A New Set of Chemical Starting Points with Plasmodium falciparum Transmission-Blocking Potential for Antimalarial Drug Discovery” (PLoS ONE, 2015)
# Where two headings read alike, the source gives them in different places. Screen size: about 13,000 compounds; about 3,200 (25%) showed an effect of 50% or more. Some of the results follow.
# System: P. falciparum stage V gametocytes
# Parameters: BacTiter-Glo ATP luminescence viability of purified stage V gametocytes in 384-well plates, per cent inhibition versus DMSO
# Settings: 48 h, 5 µM, inhibitor
Structure (SMILES),% Inhibition,% Inhibition (% Inhibition)
O=C(NCCCCCN1CCC(c2c[nH]c3ccccc23)CC1)Nc1ccc(Cl)c(Cl)c1 [TCMDC-139117],79.3%,–
COc1cc2c(cc1S(=O)(=O)c1ccc(NC(=O)c3cccc(C(F)(F)F)c3)cc1)CCN(C)CC2 [TCMDC-133791],-4.764%,–
CC1CN(c2cnn(Cc3cccc(NC(=O)Nc4ccc(-c5ccccc5)cc4)c3)c(=O)c2Cl)CC(C)N1 (centres unmarked) [TCMDC-141935],-13.22%,–
Cc1cc(N2CCCC2)nc(Nc2ccc(NC(=O)c3ccc(Br)o3)cc2)n1 [TCMDC-124708],-0.4475%,–
c1ccc2c(NCCCCCCCNc3ccnc4ccccc34)ccnc2c1 [TCMDC-137897],122.9%,–
COc1ccc(C)c(Nc2ccnc(Nc3ccc(-c4cnc[nH]4)cc3)n2)c1 [TCMDC-138695],-34.59%,–
CC(=O)Nc1ccc(C(=O)Nc2cccc(-c3ccc(-c4nc5c(C)cccc5[nH]4)cc3)c2)cn1 [TCMDC-136823],57.24%,–
N=c1n(CCN2CCCCC2)c2ccccc2n1CC(O)c1cccc(Br)c1 (stereo not drawn) [TCMDC-125140],60.98%,–
CN(C)CCC1CCCc2ccc(NC(=O)Nc3ccc(-c4ccncc4)c4ccccc34)cc21 (centres unmarked) [TCMDC-139156],-24.46%,–
Cc1cc(N)c2cc(NC(=O)c3cc(C(F)(F)F)cc(C(F)(F)F)c3)ccc2n1 [TCMDC-139377],129.8%,–
O=c1cc(NCCCNC(CNCCc2ccccc2)c2cc(Br)cc(Br)c2)[nH]c2ccccc12 (stereo not drawn) [TCMDC-140370],-71.22%,–
Cc1cccc(CN2CCCN(Cc3ccc(C(=O)Nc4ccc(Cl)cc4)cc3)CC2)c1 [TCMDC-136407],32.89%,–
COc1cccc(-n2ncc3c(N/N=C/c4ccc(CN(C)CCN(C)C)cc4)ncnc32)c1 [TCMDC-138728],20.85%,–
O=[N+]([O-])c1cccc(Nc2cncc(-c3ccc(CO)cc3)c2)c1 [TCMDC-136670],46.28%,–
CN1CC=C(c2c[nH]c3ccc(-c4ccccc4)cc23)CC1 [TCMDC-138962],-5.151%,–
COc1ccc2nccc([C@@H](O)CN3CCC(NC/C=C/c4cccnc4)CC3)c2c1 [TCMDC-140747],-1.69%,–
COc1ccccc1CNC(=O)c1ccc(N2CCN(c3ccncc3)CC2)cn1 [TCMDC-135158],60.69%,–
O=C(Nc1ccc(Br)cc1)N(CCN1CCOCC1)CC(O)COCc1ccc(Cl)c(Cl)c1 (centres unmarked) [TCMDC-141490],5.181%,–
CCCNCc1ccc(-c2ccc(CN(Cc3cnc(C)cn3)C(=O)/C=C/c3ccccc3C)cc2)nc1 [TCMDC-141545],35.86%,–
COc1ccc(-c2onc(C(F)(F)F)c2-c2cc3ccccc3o2)c(O)c1 [TCMDC-124534],7.209%,–
Cc1cccc2nc(-c3ccc(-c4cccc(NC(=O)Nc5ccc(Cl)c(Cl)c5)c4)s3)[nH]c12 [TCMDC-133272],-3.418%,–
CCCCCN=C(N)N/N=C/c1c[nH]c2ccc(OC)cc12 [TCMDC-125887],106.4%,–
NC1CCN(CCNCc2cccc(-c3ccc(-c4nc5ccc(F)cc5[nH]4)cc3)c2)C1 (stereo not drawn) [TCMDC-133857],75.97%,–
COCCCNc1nc2cc(OC)c(OC)cc2c2nc(-c3ccccc3)nn12 [TCMDC-124408],0.2335%,–

Structure (SMILES),% Inhibition,% Inhibition (% Inhibition)
COc1ccc(-c2ccccc2)cc1NC(=S)NC1CCC(CN2CCC(c3c[nH]c4ccccc34)CC2)CC1 (centres unmarked) [TCMDC-140200],–,105.5%
CN1CCCc2ccc(NC(=O)Nc3ccc(Cl)c(Cl)c3)cc2C1 [TCMDC-133732],-5.496%,–
O=S(=O)(NCCN1CCCC1)c1ccc(-c2ccc(CNCc3ccccc3)cc2)s1 [TCMDC-132233],71.01%,–
COc1cccc2cc(C(=O)N[C@@H](CC(C)C)C(=O)N[C@H](C=NNC(=O)OC(C)(C)C)CC(C)C)oc12 [TCMDC-136062],12.96%,–
Cc1cccc2[nH]c(-c3ccc(-c4cccc(NC(=O)Nc5ccccc5)c4)cc3)nc12 [TCMDC-133155],0.6364%,–
COc1ccc(NC(=O)CCNc2cc(C)nc(NCc3cccc(C)c3)n2)cc1 [TCMDC-134883],59.29%,–
CCCCN(CCCC)C(=N)c1cccc2c1CCCC2 [TCMDC-131553],17.3%,–
O=C(NCC(NCCCNc1cc(=O)c2ccccc2[nH]1)c1cc(Br)cc(Br)c1)C1=CCCC1 (centres unmarked) [TCMDC-140317],-52.55%,–
COc1ccc(C2c3ccccc3-c3nc(N)nc(N)c3C2C)cc1 (centres unmarked) [TCMDC-137992],31.51%,–
CC(C)(C)c1cc(CN2CCN(Cc3ccccc3)CC2)cc(C(C)(C)C)c1O [TCMDC-125537],-7.705%,–
CNS(=O)(=O)c1ccc2c(c1)nc(C1CCN(CC3CCC(NC(=O)/C=C/c4ccc(Cl)c(Cl)c4)CC3)CC1)n2C (centres unmarked) [TCMDC-140374],8.841%,–
CCNc1cc(C(=O)N[C@@H](Cc2ccccc2Cl)[C@H](O)CNC(C)CCCC(C)C)cc(N2CCCCS2(=O)=O)c1 (some centres unmarked) [TCMDC-135224],92.78%,–
COc1ccc(-c2ccccc2)cc1NC(=S)NC1CCC(CN2CCC(c3c[nH]c4ccccc34)CC2)CC1 (centres unmarked) [TCMDC-140182],–,85.27%
CN1CCC(N(Cc2ccc(-c3cnc(NCc4ccccc4)nc3)cc2)S(=O)(=O)c2ccccc2)CC1 [TCMDC-137158],31.68%,–
CC1CCN(c2nc(C(=O)Nc3cccc4c3CCCC4)c(C(C)C)s2)CC1 [TCMDC-134662],11.59%,–
CCOc1ccc(OCC(=O)Nc2nc(-c3ccc(OC)cc3)c(C)s2)cc1 [TCMDC-124322],37.56%,–
O=C(Nc1ccc(OC2CCN(Cc3ccsc3)CC2)c(Cl)c1)c1ccc(F)cc1 [TCMDC-134272],-4.957%,–
Cc1cc(OCCCN2CCN(CCN3CCOCC3)CC2)ccc1NC(=O)COc1ccc(Cl)cc1C(=O)c1cc(Cl)cc(C#N)c1 [TCMDC-135999],30.59%,–
O=C(Nc1cccc(-c2cccc(CN3CCCC3)c2)c1)c1ccc(Cl)cc1 [TCMDC-132654],19.28%,–
COc1ccc(-c2nc(-c3ccc([N+](=O)[O-])cc3)no2)cc1OC [TCMDC-125731],16.37%,–
CCc1c[nH]c2c(N3CCCCS3(=O)=O)cc(C(=O)N[C@@H](Cc3ccccc3)[C@H](O)CNCc3cccc(OC)c3)cc12 [TCMDC-134127],-6.303%,–
CCCC(=O)Nc1ccc(OCCCCN(CC(C)(C)C)c2ccc(C#N)c(C(F)(F)F)c2)cc1 [TCMDC-132784],-2.311%,–
Cc1cc(NC(=O)Nc2cccc(N(C)C)c2)c2ccccc2n1 [TCMDC-138955],-40.58%,–
